# Reference: PubChem BioAssay (NCI)
# This is part of a sample that, as a whole, favours compounds with a hit. Of some 79,000 tested, about 15% had one in any assay. A number with no mark means an inactive call. Activity calls are given as the source filed them. Cut-off read from the data, not from the text of the source: active = growth inhibition above about 70%; inactive = the rest.
# Experiments:
# [1] = NCI Yeast Anticancer Drug Screen. Data for the rad14 strain (AID 159);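 note: 0% = growth of vehicle-treated control cultures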; conditions: S. cerevisiae rad14 strain growth inhibition, active compounds read high
# In short: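 Growth inhibition vs vehicle controls; genetically altered yeast strain (DNA damage repair defect) treated with test compounds.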
# [2] = NCI Yeast Anticancer Drug Screen. Data for the sgs1 mgt1 strain (AID 161);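 note: 0% = growth of cultures given vehicle only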; conditions: S. cerevisiae sgs1 mgt1 strain, active compounds read high
# In short: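 Mutant yeast exposed to compound; growth scored against vehicle-only wells.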
# [3] = NCI Yeast Anticancer Drug Screen. Data for the CLN2oe strain (AID 163);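 note: 0% = growth of vehicle-only control cultures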; conditions: S. cerevisiae CLN2oe strain, active compounds read high
# In short: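 Read-out: yeast growth inhibition, expressed relative to vehicle-only controls. The strain bears an engineered cell-cycle alteration.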
# [4] = NCI Yeast Anticancer Drug Screen. Data for the cln2 rad14 strain (AID 165);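 note: 0% = growth equal to vehicle treated cultures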; conditions: S. cerevisiae cln2 rad14 strain, active compounds read high
# In short: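 cln2 rad14 yeast strain; compound exposure; growth inhibition read vs vehicle controls.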
# [5] = NCI Yeast Anticancer Drug Screen. Data for the bub3 strain (AID 167); conditions: S. cerevisiae bub3 mutant strain, active compounds read high
# In short: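 Readout: yeast growth inhibition, expressed relative to vehicle-only wells. The test organism is a mutant strain from a panel with lesions in DNA repair or checkpoint genes.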
# [6] = NCI Yeast Anticancer Drug Screen. Data for the wt2 strain (AID 169);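 note: 0% = growth of vehicle-treated yeast cultures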; conditions: S. cerevisiae wt2 strain growth inhibition, active compounds read high
# In short: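 Read-out: growth inhibition versus vehicle-treated control cultures after compound exposure of the yeast strain.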
# [7] = NCI Yeast Anticancer Drug Screen. Data for the mlh1 strain (AID 171);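 note: 0% = growth of vehicle-treated control cultures of the same strain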; conditions: S. cerevisiae mlh1 strain growth inhibition, active compounds read high
# In short: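 Read-out: growth inhibition versus vehicle controls. Strain: engineered yeast with a defined DNA repair or cell cycle defect, compound-treated.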
# [8] = NCI Yeast Anticancer Drug Screen. Data for the sgs1 strain (AID 173);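 note: 0% = growth of vehicle-only control cultures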; conditions: S. cerevisiae sgs1 mutant, active compounds read high
# In short: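 Read-out: yeast growth inhibition relative to vehicle controls, following compound exposure of a strain with a defined DNA repair/cell cycle alteration.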
# [9] = NCI Yeast Anticancer Drug Screen. Data for the rad18 strain (AID 177); conditions: S. cerevisiae rad18 mutant growth inhibition, active compounds read high
# In short: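 Readout: growth inhibition vs vehicle controls. Cells: genetically altered yeast strain, DNA repair defect.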
# [10] = NCI Yeast Anticancer Drug Screen. Data for the rad52 strain (AID 147);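 note: 0% = growth of vehicle-treated control cultures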; conditions: S. cerevisiae rad52 mutant growth inhibition, active compounds read high
# In short: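 Read-out: growth inhibition versus vehicle-treated controls. Cells were a DNA repair-deficient yeast strain treated with compounds.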
# [11] = NCI Yeast Anticancer Drug Screen. Data for the wt1 strain (AID 149);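 note: 0% = growth of vehicle-treated wt1 cultures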; conditions: S. cerevisiae wt1 strain (SPY 50644) growth inhibition, active compounds read high
# In short: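 Growth inhibition read against vehicle controls after compound exposure of the wt1 yeast strain.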
# [12] = NCI Yeast Anticancer Drug Screen. Data for the rad50EPP+ strain (AID 151);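 note: 0% = growth of vehicle-treated control cultures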; conditions: S. cerevisiae rad50 mutant strain, active compounds read high
# In short: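 Growth inhibition read against vehicle controls in rad50EPP+ yeast, a strain altered in DNA damage repair, after compound exposure.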
# [13] = NCI Yeast Anticancer Drug Screen. Data for the mgt1 strain (AID 153); conditions: S. cerevisiae mgt1 mutant growth inhibition, active compounds read high
# In short: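 mgt1 yeast grown with test compound; read-out is growth inhibition versus vehicle-treated cultures.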
# [14] = NCI Yeast Anticancer Drug Screen. Data for the rad50 strain (AID 155);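 note: 0% = growth of vehicle-only cultures of the same strain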; conditions: S. cerevisiae rad50 strain growth inhibition, active compounds read high
# In short: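 Readout: growth inhibition relative to vehicle-treated cultures. Compound exposure was carried out in a genetically defined yeast strain deficient in DNA damage repair.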
# [15] = NCI Yeast Anticancer Drug Screen. Data for the mec2-1 strain (AID 157); conditions: S. cerevisiae mec2-1 strain, active compounds read high
# In short: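 Yeast mec2-1 mutant treated with compound. Readout: growth inhibition vs vehicle controls.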
# [16] = NCI Yeast Anticancer Drug Screen. Data for the mlh1 rad18 strain (AID 175); conditions: S. cerevisiae mlh1 rad18 strain growth inhibition, active compounds read high
# In short: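 Yeast w/ defined DNA-repair lesions; compound exposure; growth vs vehicle controls → % inhibition.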
# [17] = at 5.0 µM (retest, dose inferred, filed as 0.5)
# [18] = at 50.0 µM (retest, dose inferred, filed as 5.0)
smiles,measurement,setting,value
Cn1ccnc1Oc1ccc(Cl)cc1,growth inhibition,[1]; at 11.0 µM,26%
same,growth inhibition,[1]; at 33.0 µM,46%
same,growth inhibition,[1]; at 100.0 µM,98% (active)
same,growth inhibition,[2]; [17],-61%
same,growth inhibition,[2]; [18],37%
same,growth inhibition,[2]; at 50.0 µM,32.1%
same,growth inhibition,[3]; at 1.2 µM,-8%
same,growth inhibition,[3]; at 3.7 µM,-3%
same,growth inhibition,[3]; at 11.0 µM,-2%
same,growth inhibition,[3]; at 33.0 µM,16%
same,growth inhibition,[3]; at 100.0 µM,93% (active)
same,growth inhibition,[4]; [17],-52%
same,growth inhibition,[4]; [18],-6%
same,growth inhibition,[4]; at 50.0 µM,-55.4%
same,growth inhibition,[5]; at 1.2 µM,-6%
same,growth inhibition,[5]; at 3.7 µM,-3%
same,growth inhibition,[5]; [17],-65%
same,growth inhibition,[5]; at 11.0 µM,0%
same,growth inhibition,[5]; at 33.0 µM,25%
same,growth inhibition,[5]; [18],55%
same,growth inhibition,[5]; at 50.0 µM,38.1%
same,growth inhibition,[5]; at 100.0 µM,97% (active)
same,growth inhibition,[6]; at 1.2 µM,-7%
same,growth inhibition,[6]; at 3.7 µM,7%
same,growth inhibition,[6]; at 11.0 µM,30%
same,growth inhibition,[6]; at 33.0 µM,78% (active)
same,growth inhibition,[6]; at 100.0 µM,99% (active)
same,growth inhibition,[7]; at 1.2 µM,-11%
same,growth inhibition,[7]; at 3.7 µM,-4%
same,growth inhibition,[7]; at 11.0 µM,0%
same,growth inhibition,[7]; at 33.0 µM,45%
same,growth inhibition,[7]; at 100.0 µM,98% (active)
same,growth inhibition,[8]; at 1.2 µM,-15%
same,growth inhibition,[8]; at 3.7 µM,-5%
same,growth inhibition,[8]; at 11.0 µM,15%
same,growth inhibition,[8]; at 33.0 µM,83% (active)
same,growth inhibition,[8]; at 100.0 µM,98% (active)
same,growth inhibition,[9]; at 1.2 µM,-7%
same,growth inhibition,[9]; at 3.7 µM,-1%
same,growth inhibition,[9]; at 11.0 µM,6%
same,growth inhibition,[9]; at 33.0 µM,55%
same,growth inhibition,[9]; at 100.0 µM,97% (active)
CC(=O)OCCOCNC(=S)N/N=C(\C)c1cnccn1,growth inhibition,[10]; at 1.2 µM,-27%
same,growth inhibition,[10]; at 3.7 µM,-41%
same,growth inhibition,[10]; at 11.0 µM,-19%
same,growth inhibition,[10]; at 33.0 µM,20%
same,growth inhibition,[10]; at 100.0 µM,77% (active)
same,growth inhibition,[11]; at 1.2 µM,-14%
same,growth inhibition,[11]; at 3.7 µM,-11%
same,growth inhibition,[11]; at 11.0 µM,5%
same,growth inhibition,[11]; at 33.0 µM,28%
same,growth inhibition,[11]; at 100.0 µM,69%
same,growth inhibition,[12]; at 1.2 µM,9%
same,growth inhibition,[12]; at 3.7 µM,9%
same,growth inhibition,[12]; at 11.0 µM,-9%
same,growth inhibition,[12]; at 33.0 µM,0%
same,growth inhibition,[12]; at 100.0 µM,-4%
same,growth inhibition,[13]; at 1.2 µM,8%
same,growth inhibition,[13]; at 3.7 µM,9%
same,growth inhibition,[13]; at 11.0 µM,29%
same,growth inhibition,[13]; at 33.0 µM,53%
same,growth inhibition,[13]; at 100.0 µM,82% (active)
same,growth inhibition,[14]; at 1.2 µM,13%
same,growth inhibition,[14]; at 3.7 µM,-1%
same,growth inhibition,[14]; [17],-25%
same,growth inhibition,[14]; at 11.0 µM,15%
same,growth inhibition,[14]; at 33.0 µM,46%
same,growth inhibition,[14]; [18],45%
same,growth inhibition,[14]; at 50.0 µM,73.4% (active)
same,growth inhibition,[14]; at 100.0 µM,85% (active)
same,growth inhibition,[15]; at 1.2 µM,-17%
same,growth inhibition,[15]; at 3.7 µM,-17%
same,growth inhibition,[15]; [17],-59%
same,growth inhibition,[15]; at 11.0 µM,-2%
same,growth inhibition,[15]; at 33.0 µM,27%
same,growth inhibition,[15]; [18],44%
same,growth inhibition,[15]; at 50.0 µM,59.7%
same,growth inhibition,[15]; at 100.0 µM,75% (active)
same,growth inhibition,[2]; [17],-15%
same,growth inhibition,[2]; [18],43%
same,growth inhibition,[2]; at 50.0 µM,72.7% (active)
same,growth inhibition,[3]; at 1.2 µM,8%
same,growth inhibition,[3]; at 3.7 µM,2%
same,growth inhibition,[3]; at 11.0 µM,12%
same,growth inhibition,[3]; at 33.0 µM,21%
same,growth inhibition,[3]; at 100.0 µM,82% (active)
same,growth inhibition,[4]; [17],-9%
same,growth inhibition,[4]; [18],45%
same,growth inhibition,[4]; at 50.0 µM,60.8%
same,growth inhibition,[5]; at 1.2 µM,-18%
same,growth inhibition,[5]; at 3.7 µM,17%
same,growth inhibition,[5]; [17],-5%
same,growth inhibition,[5]; at 11.0 µM,24%
same,growth inhibition,[5]; at 33.0 µM,51%
same,growth inhibition,[5]; [18],67%
same,growth inhibition,[5]; at 50.0 µM,75.3% (active)
same,growth inhibition,[5]; at 100.0 µM,84% (active)
same,growth inhibition,[6]; at 1.2 µM,-23%
same,growth inhibition,[6]; at 3.7 µM,-24%
same,growth inhibition,[6]; at 11.0 µM,6%
same,growth inhibition,[6]; at 33.0 µM,25%
same,growth inhibition,[6]; at 100.0 µM,74% (active)
same,growth inhibition,[7]; at 1.2 µM,-1%
same,growth inhibition,[7]; at 3.7 µM,-4%
same,growth inhibition,[7]; at 11.0 µM,15%
same,growth inhibition,[7]; at 33.0 µM,49%
same,growth inhibition,[7]; at 100.0 µM,80% (active)
same,growth inhibition,[8]; at 1.2 µM,-23%
same,growth inhibition,[8]; at 3.7 µM,-15%
same,growth inhibition,[8]; at 11.0 µM,0%
same,growth inhibition,[8]; at 33.0 µM,41%
same,growth inhibition,[8]; at 100.0 µM,80% (active)
same,growth inhibition,[16]; [17],-29%
same,growth inhibition,[16]; [18],-7%
same,growth inhibition,[16]; at 50.0 µM,62.4%
same,growth inhibition,[9]; at 1.2 µM,7%
same,growth inhibition,[9]; at 3.7 µM,-5%
same,growth inhibition,[9]; at 11.0 µM,13%
same,growth inhibition,[9]; at 33.0 µM,32%
same,growth inhibition,[9]; at 100.0 µM,82% (active)
